From ChEMBL document CHEMBL3988442, “University of Dundee, Small-Polar-MMV Screening Library” (2021) come the findings set out here.

Molecules are shown by their SMILES. Potency and affinity values are given separately.

The first experiment deals with Protein translocase subunit SecA (Escherichia coli (strain K12)) (UniProt P10408). The experiment is described as follows: Assay to Identify E. coli SecA ATPase Inhibitors. The conditions noted are these: 30 µM. It counts as functional. Set-up: scale not given: direction of the effect not stated beside the values.
Chain of Protein translocase subunit SecA (Escherichia coli (strain K12)) (P10408 whole entry): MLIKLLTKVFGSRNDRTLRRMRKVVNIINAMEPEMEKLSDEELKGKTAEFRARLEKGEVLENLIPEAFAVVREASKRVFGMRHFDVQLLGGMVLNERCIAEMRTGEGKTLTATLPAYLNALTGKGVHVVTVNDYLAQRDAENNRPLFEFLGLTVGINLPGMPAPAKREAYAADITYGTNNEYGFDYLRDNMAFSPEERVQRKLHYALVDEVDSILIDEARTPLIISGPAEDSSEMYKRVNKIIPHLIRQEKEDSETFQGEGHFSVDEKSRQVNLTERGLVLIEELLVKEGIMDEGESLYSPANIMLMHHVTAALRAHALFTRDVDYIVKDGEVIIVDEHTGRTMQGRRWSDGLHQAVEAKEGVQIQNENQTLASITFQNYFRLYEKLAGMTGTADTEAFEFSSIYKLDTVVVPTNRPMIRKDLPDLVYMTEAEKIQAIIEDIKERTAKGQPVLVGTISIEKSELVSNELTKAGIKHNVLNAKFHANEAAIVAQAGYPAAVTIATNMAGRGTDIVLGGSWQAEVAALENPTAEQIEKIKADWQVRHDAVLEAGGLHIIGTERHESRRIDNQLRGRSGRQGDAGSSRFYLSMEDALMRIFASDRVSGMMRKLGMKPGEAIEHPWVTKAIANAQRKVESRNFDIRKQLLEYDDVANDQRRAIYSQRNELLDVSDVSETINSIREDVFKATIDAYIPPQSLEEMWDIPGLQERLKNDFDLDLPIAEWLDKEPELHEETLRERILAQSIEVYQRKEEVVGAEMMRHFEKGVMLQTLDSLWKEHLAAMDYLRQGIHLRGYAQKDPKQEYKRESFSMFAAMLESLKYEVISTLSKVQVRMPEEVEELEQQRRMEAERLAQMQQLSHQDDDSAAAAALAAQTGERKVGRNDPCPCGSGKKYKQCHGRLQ
In the case of `Cc1nc(C2CCCN2CC(=O)N(Cc2ccsc2)C2CC2)no1` (stereo not drawn), the Percent Effect is -3.4%.

In the case of `CC(C)S(=O)(=O)N1CCC(c2cc3n(n2)[C@@H](C(F)(F)F)C[C@@H](C)N3)C1` (stereo partly drawn), the Percent Effect is -0.301%.

In the case of `O=C(CSCC1CC1)N1CCCC(c2nccn2Cc2ccncc2)C1` (stereo not drawn), the Percent Effect was -2.74%.

Regarding `CC(=O)N1CCCN(c2nccc(-c3cn(C)nc3C)n2)CC1`, the Percent Effect was -5.23%.

As for `COc1ccc(C2CCCN2S(=O)(=O)N(C)CC(C)C)cc1` (stereo not drawn), the Percent Effect is -1.74%.

Regarding `Cc1cccc2[nH]c(C3CCN(C(=O)c4ccnn4C)CC3)nc12`, the Percent Effect is -4.98%.

For the compound `Cc1nc(CN2CCc3nn(C(C)C)c(=O)cc3C2)oc1C`, the Percent Effect is -3.86%.

As to `COc1cc(CNC(=O)NCc2c(C)cc(C)[nH]c2=O)ccc1C`, the Percent Effect is -6.17%.

As to `Fc1cccc(-c2nc(CN3CCOC(Cn4cccn4)C3)co2)c1` (stereo not drawn), the Percent Effect was -5.98%.

Regarding `O=C([C@@H]1CC[C@@H]2[C@@H](CCN2Cc2ccoc2)O1)N1CCCC1`, the Percent Effect was -5.35%.

Regarding `Cn1cccc1C(=O)N1CCC2(CC1)CN(c1ccccn1)CCO2`, the Percent Effect was -5.31%.

Consider `CCc1ccc(NS(=O)(=O)CC2=NC(=O)n3cccc3C2=O)cc1`, for which the Percent Effect was found to be 1.25%.

In the case of `CC(=O)c1ccc(OCC(=O)NC(C)CCc2ccco2)cc1` (stereo not drawn), the Percent Effect was -0.558%.

`CN(C)CC(=O)N1CCCC2(CCC(=O)N(CCc3c[nH]cn3)C2)C1` (stereo not drawn): the Percent Effect is -1.9%.

As to `N#Cc1cccc(S(=O)(=O)N2CCCCC2CCN2CCCC2=O)c1` (stereo not drawn), the Percent Effect was -5.51%.

For `O=C(NCC(O)c1ccc(F)c(F)c1)c1cccnc1O` (stereo not drawn), the Percent Effect was -0.608%.

On to `Cc1cccc(CN2C(=O)CC[C@@H]3[C@H]2CCN3Cc2ccc(C)s2)n1`, for which the Percent Effect was -2.54%.

As to `CC(=O)N1CC[C@H]2OCC[C@@]2(C(=O)NCc2ccco2)C1`, the Percent Effect was -5.68%.

Take `CSC(C)(C)CNC(=O)NC1CCN(C)CC1`: the Percent Effect was -2.43%.

As to `CN(Cc1ncc(-c2ccccc2)o1)CC1CCCN1c1cccnn1` (stereo not drawn), the Percent Effect was -0.973%.

In the case of `Cc1noc([C@H]2C[C@@H]3CCN(CC4CC4)C[C@H]3O2)n1`, the Percent Effect was -4.27%.

`O=C(O)c1cc2c(nc1O)CC(c1cccc(Cl)c1)CC2=O` (stereo not drawn): the Percent Effect was -6.48%.

In the case of `COCCCC(=O)NS(=O)(=O)c1ccc2c(c1)OCCCO2`, the Percent Effect was -3.41%.

With `Cc1nn(C)c(Cl)c1CNCc1cccnc1N1CCOCC1`, the Percent Effect was -8.75%.

Consider `CN(Cc1ccc(F)cc1)CC1(O)CCCN(CC(C)(C)C)C1=O` (stereo not drawn), for which the Percent Effect was -5.95%.

As for `CN(CC(=O)N1CCC(Oc2ccccc2)CC1)c1cnccn1`, the Percent Effect was -3.37%.

Regarding `CC(=O)N1CCn2c(COCc3csc(C)n3)cnc2C1C` (stereo not drawn), the Percent Effect is -5.84%.

For `Cc1cc(C)c(CNC(=O)N2CCCC2C(N)=O)c(=O)[nH]1` (stereo not drawn), the Percent Effect was -3.77%.

For `Cc1ccc(N2CCCC(NCC(=O)NCC3CC3)C2)nn1` (stereo not drawn), the Percent Effect was -4.97%.

Turning to `O=C1CC(c2ccc(F)c(F)c2)c2snc(C(=O)O)c2N1` (stereo not drawn), the Percent Effect was -0.493%.

For the compound `Cc1nc(-c2ccccc2)sc1C(=O)NCCNc1ncccn1`, the Percent Effect was -4.03%.

As to `CNS(=O)(=O)c1cccc(CNC(=O)c2c(C)nn(C)c2C)c1`, the Percent Effect was -5.54%.

As to `Clc1ccc(CN2CCCC(Cn3cncn3)C2)c2ncccc12` (stereo not drawn), the Percent Effect was -5.66%.

As for `CCN(CC)Cc1cn2c(n1)CN(C(=O)c1cnccn1)CC2`, the Percent Effect was -2.54%.

Take `CN(C)C(=O)[C@H]1C[C@@H]2CN(S(=O)(=O)Cc3ccccc3)C[C@H]1O2`: the Percent Effect is -2.48%.

For the compound `CCc1nc(C2CCCN(C(=O)c3cccc4cn[nH]c34)C2)no1` (stereo not drawn), the Percent Effect is -7.64%.

Consider `CC(C(=O)NCCOc1ccc2c(c1)OCO2)n1cncn1` (stereo not drawn), for which the Percent Effect is -1.18%.

Turning to `CC(C)OCCCNC(=O)CN1CCC(N2CCN(C)C2=O)CC1`, the Percent Effect is -4.79%.

As to `CN(C)c1nc2c(c(=O)[nH]1)CCN(C(=O)c1cccc3nccnc13)C2`, the Percent Effect amounted to 1.03%.

The target in another experiment is T1, Ubiquitin-activating enzyme e1, putative (Leishmania donovani (strain BPK282A1)) (UniProt E9BSI1).
T1 sequence (whole entry): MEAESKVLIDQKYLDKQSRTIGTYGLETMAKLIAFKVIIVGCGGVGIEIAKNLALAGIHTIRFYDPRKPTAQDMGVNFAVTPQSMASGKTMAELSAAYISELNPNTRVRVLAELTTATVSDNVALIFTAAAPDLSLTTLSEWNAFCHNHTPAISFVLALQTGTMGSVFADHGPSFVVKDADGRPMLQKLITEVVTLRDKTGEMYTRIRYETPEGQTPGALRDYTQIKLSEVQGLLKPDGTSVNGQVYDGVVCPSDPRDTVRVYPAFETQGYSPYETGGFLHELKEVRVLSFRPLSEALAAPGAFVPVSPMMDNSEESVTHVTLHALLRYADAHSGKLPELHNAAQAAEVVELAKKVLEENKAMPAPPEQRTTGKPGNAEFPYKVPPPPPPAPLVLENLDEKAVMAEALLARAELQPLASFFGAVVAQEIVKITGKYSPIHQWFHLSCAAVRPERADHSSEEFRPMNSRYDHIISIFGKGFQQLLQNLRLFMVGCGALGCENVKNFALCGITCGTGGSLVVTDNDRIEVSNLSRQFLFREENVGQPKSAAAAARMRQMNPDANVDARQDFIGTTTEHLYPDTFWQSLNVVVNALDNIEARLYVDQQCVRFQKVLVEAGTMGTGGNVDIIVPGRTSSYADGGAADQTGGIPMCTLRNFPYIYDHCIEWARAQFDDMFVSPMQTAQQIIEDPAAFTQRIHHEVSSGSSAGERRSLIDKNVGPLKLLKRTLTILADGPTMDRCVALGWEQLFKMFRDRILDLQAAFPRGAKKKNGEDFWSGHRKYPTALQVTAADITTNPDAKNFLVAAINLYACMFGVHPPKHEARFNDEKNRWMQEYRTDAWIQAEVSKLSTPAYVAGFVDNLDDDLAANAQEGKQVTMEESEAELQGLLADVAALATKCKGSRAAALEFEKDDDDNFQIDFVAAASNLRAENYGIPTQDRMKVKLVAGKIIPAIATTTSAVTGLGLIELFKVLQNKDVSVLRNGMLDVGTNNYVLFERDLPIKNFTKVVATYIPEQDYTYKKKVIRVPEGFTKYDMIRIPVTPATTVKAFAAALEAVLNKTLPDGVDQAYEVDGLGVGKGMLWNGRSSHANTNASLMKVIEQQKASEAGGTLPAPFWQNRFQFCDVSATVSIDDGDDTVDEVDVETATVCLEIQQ
The experiment is described as follows: Leishmania donovani Ubiquitin Activating Enzyme (LdE1). Type of experiment: functional. Set-up: scale not given: direction of the effect not stated beside the values. The following applies: 30 µM.
With `Cc1nc(C2CCCN2CC(=O)N(Cc2ccsc2)C2CC2)no1` (stereo not drawn), the Percent Effect was -8.11%.

For `CC(C)S(=O)(=O)N1CCC(c2cc3n(n2)[C@@H](C(F)(F)F)C[C@@H](C)N3)C1` (stereo partly drawn), the Percent Effect stood at 5.33%.

As for `O=C(CSCC1CC1)N1CCCC(c2nccn2Cc2ccncc2)C1` (stereo not drawn), the Percent Effect amounted to 15.3%.

For `CC(=O)N1CCCN(c2nccc(-c3cn(C)nc3C)n2)CC1`, the Percent Effect worked out at 5.33%.

In the case of `COc1ccc(C2CCCN2S(=O)(=O)N(C)CC(C)C)cc1` (stereo not drawn), the Percent Effect was -6.94%.

Take `Cc1cccc2[nH]c(C3CCN(C(=O)c4ccnn4C)CC3)nc12`: the Percent Effect is 7.79%.

With `Cc1nc(CN2CCc3nn(C(C)C)c(=O)cc3C2)oc1C`, the Percent Effect is -2.63%.

Turning to `COc1cc(CNC(=O)NCc2c(C)cc(C)[nH]c2=O)ccc1C`, the Percent Effect came to 7.89%.

`Fc1cccc(-c2nc(CN3CCOC(Cn4cccn4)C3)co2)c1` (stereo not drawn): the Percent Effect was 2.7%.

On to `O=C([C@@H]1CC[C@@H]2[C@@H](CCN2Cc2ccoc2)O1)N1CCCC1`, for which the Percent Effect was 13.5%.

With `Cn1cccc1C(=O)N1CCC2(CC1)CN(c1ccccn1)CCO2`, the Percent Effect came to 5.2%.

As to `CCc1ccc(NS(=O)(=O)CC2=NC(=O)n3cccc3C2=O)cc1`, the Percent Effect was -17.3%.

With `CC(=O)c1ccc(OCC(=O)NC(C)CCc2ccco2)cc1` (stereo not drawn), the Percent Effect amounted to 5.41%.

On to `CN(C)CC(=O)N1CCCC2(CCC(=O)N(CCc3c[nH]cn3)C2)C1` (stereo not drawn), for which the Percent Effect came to 15.6%.

As to `N#Cc1cccc(S(=O)(=O)N2CCCCC2CCN2CCCC2=O)c1` (stereo not drawn), the Percent Effect is -52%.

Take `O=C(NCC(O)c1ccc(F)c(F)c1)c1cccnc1O` (stereo not drawn): the Percent Effect stood at 13.7%.

`Cc1cccc(CN2C(=O)CC[C@@H]3[C@H]2CCN3Cc2ccc(C)s2)n1`: the Percent Effect amounted to 2.67%.

`CC(=O)N1CC[C@H]2OCC[C@@]2(C(=O)NCc2ccco2)C1`: the Percent Effect worked out at 5.33%.

For `CSC(C)(C)CNC(=O)NC1CCN(C)CC1`, the Percent Effect was found to be 5.33%.

For the compound `CN(Cc1ncc(-c2ccccc2)o1)CC1CCCN1c1cccnn1` (stereo not drawn), the Percent Effect was -26%.

For `Cc1noc([C@H]2C[C@@H]3CCN(CC4CC4)C[C@H]3O2)n1`, the Percent Effect amounted to 7.79%.

With `O=C(O)c1cc2c(nc1O)CC(c1cccc(Cl)c1)CC2=O` (stereo not drawn), the Percent Effect amounted to 1.33%.

Turning to `COCCCC(=O)NS(=O)(=O)c1ccc2c(c1)OCCCO2`, the Percent Effect came out at 5.26%.

On to `Cc1nn(C)c(Cl)c1CNCc1cccnc1N1CCOCC1`, for which the Percent Effect was 21.1%.

For `CN(Cc1ccc(F)cc1)CC1(O)CCCN(CC(C)(C)C)C1=O` (stereo not drawn), the Percent Effect is -1.39%.

In the case of `CN(CC(=O)N1CCC(Oc2ccccc2)CC1)c1cnccn1`, the Percent Effect worked out at 21.6%.

Consider `CC(=O)N1CCn2c(COCc3csc(C)n3)cnc2C1C` (stereo not drawn), for which the Percent Effect is 18.7%.

`Cc1cc(C)c(CNC(=O)N2CCCC2C(N)=O)c(=O)[nH]1` (stereo not drawn): the Percent Effect is 6.33%.

For the compound `Cc1ccc(N2CCCC(NCC(=O)NCC3CC3)C2)nn1` (stereo not drawn), the Percent Effect is 6.33%.

For `O=C1CC(c2ccc(F)c(F)c2)c2snc(C(=O)O)c2N1` (stereo not drawn), the Percent Effect is -6.67%.

On to `Cc1nc(-c2ccccc2)sc1C(=O)NCCNc1ncccn1`, for which the Percent Effect is -2.63%.

On to `CNS(=O)(=O)c1cccc(CNC(=O)c2c(C)nn(C)c2C)c1`, for which the Percent Effect was found to be 11.4%.

`Clc1ccc(CN2CCCC(Cn3cncn3)C2)c2ncccc12` (stereo not drawn): the Percent Effect was -7.79%.

As for `CCN(CC)Cc1cn2c(n1)CN(C(=O)c1cnccn1)CC2`, the Percent Effect was 10.8%.

Turning to `CN(C)C(=O)[C@H]1C[C@@H]2CN(S(=O)(=O)Cc3ccccc3)C[C@H]1O2`, the Percent Effect worked out at 13.3%.

Consider `CCc1nc(C2CCCN(C(=O)c3cccc4cn[nH]c34)C2)no1` (stereo not drawn), for which the Percent Effect is 5.41%.

As for `CC(C(=O)NCCOc1ccc2c(c1)OCO2)n1cncn1` (stereo not drawn), the Percent Effect was found to be 20.2%.

With `CC(C)OCCCNC(=O)CN1CCC(N2CCN(C)C2=O)CC1`, the Percent Effect was -12.7%.

In the case of `CN(C)c1nc2c(c(=O)[nH]1)CCN(C(=O)c1cccc3nccnc13)C2`, the Percent Effect was 18.2%.
